High-throughput results from PubChem.
A selection: hits, their analogues and other compounds. The true share with any hit is near 3.8%.
HSF1 inh: HSF1 inhibitors in luciferase reporter cells, primary screen, cell-based, NIH3T3, luminescence; NIH3T3-HGL HSE-luciferase, MG132-induced, luminescence 8 h; hits give low values; activity change, negative = inhibition, % at 7.5 µM (by protocol); hit rate 0.77% among 300,000; AID 2098, 2009;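 active = more than half of replicate wells show activity change below -50%, luminescence cut by over half; inconclusive = some wells, but at most half, below -50%; inactive = no replicate well below -50%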;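 also: luciferase reports HSF-1 transcriptional activity via heat shock element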
HSF1 activator: HSF-1 activators, primary screen, NIH3T3-HGL cells, MG132 stress, luminescence, single point; NIH3T3-HGL HSF-1 luciferase reporter, 8 h; 100% = twice DMSO control signal; activation, % at 9 µM; hit rate 1.7% among 300,000; AID 504408, 2011;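 active = mean replicate activation of at least 50% with a set share of replicates each reaching 50%; inconclusive = only one of those two conditions met; inactive = mean below 50% and too few replicates reaching it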
MITF act: activators of MITF-driven TRPM1 promoter reporter, primary screen, cell-based, SK-MEL-5, luciferase, single point | SK-MEL-5 TRPM1-promoter luciferase, 24 h; % of positive control, neutral wells = 0 | activation, % at 12.5 µM | hit rate 0.75% among 300,000 | AID 588334, 2011;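 active = mean activation of at least 80% with every replicate also reaching 80%; inconclusive = mean reaches 80% but some replicate falls short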
Wnt act: Wnt/beta-catenin pathway activators, primary screen, cell-based, plate reader, single point | Wnt/beta-catenin reporter cell assay, activator | activation, % at 9.35 µM | hit rate 1.2% among 300,000 | AID 743398, 2014; in the data active = activation above about 30%, passing the limit was not always enough; inconclusive = no clear call, values can overlap the other calls
esBAF inh: Bmi1 luciferase reporter increase in mESCs, primary screen, esBAF inhibitor project, mouse ES cells, Bmi1 luciferase knock-in, single point; 24 h; 100% = twice the neutral-well signal; AID 602393, 2012; reporter increase, % at 12.5 µM; hit rate 2% among 350,000; in the data active = activation above about 40%; inconclusive = no clear call, values can overlap the other calls;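 also: a rise in the Bmi1 reporter signal indicates esBAF inhibition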
Numbers stand for hits; - = inactive; ? = inconclusive; . = not tested or not shown.

SMILES	HSF1 inh	HSF1 activator	MITF act	Wnt act	esBAF inh
COc1ccc(NC(=O)C(NCC(C)C)c2ccccc2)cc1Cl (configuration not stated)	-	71	-	-	-
COc1cccc(NC(=O)N[C@H]2C=C[C@@H](CC(=O)Nc3ccccc3)O[C@@H]2CO)c1	.	.	.	.	-
COc1ccc(OC)c(-c2cc(C(=O)NC3CCCC3)c3ccccc3n2)c1	-	-	-	-	-
COc1cccc(CCNC(=O)C2CCC(=O)N(C3CC3)C2)c1OC (configuration not stated)	-	59	-	-	-
COCCNC(=O)C[C@H]1CC[C@H]2[C@@H](COc3ccc(NC(=O)Nc4ccccc4)cc3C(=O)N2C)O1	.	.	.	.	-
O=C(Nc1ccc2c(c1)CCC2)Nc1ccccc1F	-	-	108	-	-
Cc1ccc(OCC(=O)Nc2ccccc2C(N)=O)cc1	-	56.6	-	56.7	?
CCOC(=O)CNC(=O)CSc1ncnc2c1nnn2-c1ccc(F)cc1	-	95	-	.	-
COc1cc(C(=O)NC2CCN(Cc3nnnn3Cc3cccs3)CC2)cc(OC)c1OC	-68	-	-	.	-
C[C@H](CO)N1C[C@H](C)[C@H](CN(C)S(=O)(=O)c2ccc(F)cc2)Oc2ccc(NS(=O)(=O)c3ccccc3)cc2CC1=O	.	.	.	.	-
Brc1ccc(-c2csc(N3CCOCC3)n2)cc1	-	-	-	-	.
Cc1ccc(-c2cc(C(=O)NC3CCCC3)no2)cc1	-	-	125	-	-
O=C(CSc1ncnc2ccccc12)N1CCNC1=O	.	.	-	-	42
Cc1noc(C)c1S(=O)(=O)Nc1cccc2c1O[C@H](CN(C)CC1CC1)[C@H](C)CN([C@H](C)CO)C2=O	.	.	.	.	-
O=c1oc(-c2cccs2)nc2sc3c(c12)CCCC3	-	63.2	-	-	-
Cc1cc(OCc2cc(C(=O)N(C)CCc3cnn(C)c3)no2)cc(C)c1Cl	-	-	-	-	74
CCN1C(=O)C(CC(=O)Nc2ccc(OC)cc2)N(Cc2ccc3c(c2)OCO3)C1=S (configuration not stated)	-77.6	-	-	-	.
CCc1cc2c(=O)[nH]c(N3CCCC3)nc2s1	-	-	-	-	.
COc1ccc(-c2ccc3c(c2)O[C@H](CN(C)Cc2ccccc2C(=O)O)[C@H](C)CN([C@H](C)CO)S3(=O)=O)cc1	.	.	.	.	-
O=C1c2ccccc2NC(c2ccc(Br)o2)N1O (configuration not stated)	.	.	.	44	-
COc1ccc(C(=O)NC2=NCCS2)cc1	-	-	-	35.5	-
O=C(Nc1ccccc1)Nc1ccc(F)cc1F	-	-	-	48	.
CCCn1nc2cc(C(=O)NCCc3ccc(C)cc3)ccc2c1OCC	-	-	-	-	-
O=C(Nc1ccc(O)cc1)c1c(O)c2c([nH]c1=O)CCCC2	-	-	86	-	.
C[C@H](CO)N1C[C@H](C)[C@@H](CN(C)Cc2ccc(-c3ccccc3)cc2)Oc2ccc(NC(=O)NC3CCCCC3)cc2C1=O	.	.	.	.	-
SMILES	HSF1 inh	HSF1 activator	MITF act	Wnt act	esBAF inh
S=C1NC2=C(CCC/C2=C\c2ccccc2)C(c2ccccc2)N1 (configuration not stated)	-	-	-	.	.
Brc1ccc(CNc2ccc3ncccc3c2)cc1	-	79	.	-	-
C[C@@H]1CCCCO[C@H](CN(C)C(=O)CCCN(C)C)[C@@H](C)CN([C@@H](C)CO)C(=O)c2cc(NC(=O)CCC(F)(F)F)ccc2O1	.	.	.	.	-
Cc1ccc(-c2nc3cc(N)ccc3o2)cc1	-	-	-	.	-
CC(=O)Nc1nonc1NC(=O)c1ccc(C(C)(C)C)cc1	-	-	.	55.0	-
COc1ccc2c(c1)C(=O)/C(=C/C=C/c1ccccc1)CC2	-	-	.	-	-
Cc1nc2ccc(NC(=O)N(C(C)C)C(C)C)cc2s1	-	-	.	.	44
CCCCNC(=S)Nc1ccc(-c2nc3ccc(C)cc3s2)cc1	-	-	-	-	-
CNC(=S)N(Cc1ccco1)Cc1cc2cc(OC)c(OC)cc2[nH]c1=O	-	57	-	-	.
COc1ccc2oc(C(=O)c3ccccc3)c(N)c2c1	-	-	.	74	.
COc1ccc(-c2nnc(SCc3ccccc3F)o2)cc1	-	54	-	.	.
CCCCNC(=O)CCC(=O)Nc1ccc2nc(N3CCCCC3)cc(C)c2c1	-	-	-	-	.
CC(=O)N1[C@@H]2c3ccc(C4=CCCC4)c(=O)n3C[C@H]1[C@H](CO)[C@H]2C(=O)N[C@H](C)c1ccccc1	.	.	.	.	-
O=C(CCc1nnc(Cc2ccc(-c3ccccc3)cc2)o1)N1CCCC1	-	70	-	-	.
O=C(NCC1CC1)[C@H]1[C@H](CO)[C@H]2Cn3c(cccc3=O)[C@H]2N1CCC(F)(F)F	.	.	.	.	-
CC(C)CN(CCOc1cccc(N2C(=O)C3=C(CCCC3)C2=O)c1)CC(C)C	-	-	-	42	.
COc1ccc(Cc2nc3ccc(C(=O)NC(C)C)cc3o2)cc1	-	-	.	-	51
COc1ccc(/C=C/C(=O)NCC(=O)N/N=C/c2cc(Br)ccc2OC)cc1	-	-	-	-	-
Cc1noc(C)c1NC(=O)N(C)C[C@@H]1Oc2ccc(NC(=O)CCN3CCOCC3)cc2CC(=O)N([C@@H](C)CO)C[C@@H]1C	.	.	.	.	-
Nc1c(C(=O)c2ccccc2)oc2ccccc12	-	-	-	-	-
COc1ccccc1C(=O)Nc1cc2ccccc2oc1=O	-	-	-	.	-
c1ccc2c(-c3nnc(SCc4cn5ccccc5n4)o3)c[nH]c2c1	-	-	-	.	-
O=C(c1ccco1)N1CC2(CC(c3ccc(Cl)cc3)=NO2)CN1Cc1ccc(Br)cc1 (configuration not stated)	.	.	.	-	-
COc1cc(N=Nc2ccc3ccccc3c2)ccc1O	-	55.3	.	?	-
O=C(Nc1nnc(S(=O)(=O)N2CCCCCC2)s1)c1ccccc1Cl	-70	-	-	-	-
SMILES	HSF1 inh	HSF1 activator	MITF act	Wnt act	esBAF inh
O=C(NCCSc1ccccc1)c1ccccc1F	-	-	.	-	47
O=C(NCc1nnc(SCC(=O)N2CCCc3ccccc32)o1)c1c(F)cccc1Cl	-	-	-	50	-
C[C@@H]1CN([C@H](C)CO)C(=O)c2c(c3ccccc3n2C)-c2ccccc2CO[C@H]1CN(C)C(=O)Nc1ccc2c(c1)OCO2	.	.	.	.	80.8
COc1ccc(S(=O)(=O)Nc2ccc3c(c2)CC(=O)N([C@@H](C)CO)C[C@H](C)[C@@H](CN(C)C(=O)Nc2cccc4ccccc24)O3)cc1	.	.	.	.	-
O=C(Nc1ccccc1)O/N=C/c1ccc(F)cc1	-	?	.	-	48
CCCCCC(=O)Nc1nc2ccccc2[nH]1	-	-	.	53	?
Cc1ccc2cc3cc(C(=O)N4CCCCC4C)oc3nc2c1 (configuration not stated)	-	-	-	.	50
COCCOC(=O)c1c(NC(=O)CSc2cccc[n+]2[O-])sc(C(N)=O)c1C	-	72	-	-	.
CO[C@H]1CN(C)C(=O)c2ccc(NC(=O)C3CCC3)cc2OC[C@@H](C)N(Cc2ccc(F)cc2)C[C@H]1C	.	.	.	.	-
CC(=O)Nc1ccc(CN2CCCC(C(=O)c3cccc(C(F)(F)F)c3)C2)cc1 (configuration not stated)	-	-	-	.	.
